Measured values: publication PMC5540273 (PLoS ONE, 2017)

What follows are compounds tested on T1, IKK-alpha. Settings: concentration: 1 μM,replicates: in singlicate; n = 1.
T1 construct: gene CHUK
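Further: KINOMEscan kinase panel screen.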

| Compound | %Inh [%] |
| --- | --- |
| Cn1ccc2ncnc(Oc3ccc(NC(=O)Nc4cc(C(C)(C)C)on4)c(Cl)c3)c21 | 17 |
| COC(=O)c1cccc(NC(=O)NC2CCN(c3ccnc(Nc4cc(OC)c(OC)c(OC)c4)n3)C2)c1 (stereo not shown) [GSK1379767] | 0 |
| O=C(Nc1ccccc1)c1cccc(Oc2ccc3nccn3n2)c1 | 0 |

The compounds below were run on T2, IKK-beta. Settings: concentration: 1 μM,replicates: in singlicate; n = 1.
T2 construct: gene IKBKB

| Compound | %Inh [%] |
| --- | --- |
| Cn1ccc2ncnc(Oc3ccc(NC(=O)Nc4cnn(C(C)(C)C)c4)c(Cl)c3)c21 | 17 |
| COc1cc2ncn(-c3cc(OCC4CCCCC4)c(C(N)=O)s3)c2cc1OC [GSK204559] | 2 |
| COc1cccc(CNC(=O)NC2CCN(c3ccnc(Nc4cc(OC)c(OC)c(OC)c4)n3)C2)c1 (stereo not shown) [GSK1379765] | 24 |
| Cn1ccc2ncnc(Oc3ccc(NC(=O)Nc4cccc(C(F)(F)F)c4)c(F)c3)c21 | 0 |
| CNC(=O)c1ccccc1Nc1nc(Nc2cccc(CS(C)(=O)=O)c2)ncc1C.O=CO [GSK1520489] | 37 |
| C[C@@H](Oc1cc(-n2cnc3cc(-c4cnn(C)c4)ccc32)sc1C(N)=O)c1ccccc1Cl [GSK580432] | 8 |
| COc1cc(Nc2nccc(N3CCC(NC(=O)c4cccc(C#N)c4)C3)n2)cc(OC)c1OC (stereo not shown) [GSK1379751] | 0 |
| Cc1ccn2nc(-c3ccc(F)cc3)c(-c3ccncc3)c2c1.Cl [GW457859] | 0 |
| CN1CCN(CCNc2nc3cc(Oc4ccc(NC(=O)Nc5cc(C(F)(F)F)ccc5F)cc4)ccc3[nH]2)CC1.Cl.Cl [GW768504] | 0 |
| NC(=O)c1ccc(-c2cc3ncnc(SCC(=O)O)c3s2)cc1 | 0 |
| CC(=O)c1c(-c2ccncc2)[nH]c(-c2ccncc2)c1C [GW493036] | 30 |
| O=C(Nc1cccc(C(F)(F)F)c1)c1cccc(Oc2ccc3nccn3n2)c1 | 0 |
| CC(=O)Nc1nc2cnc(Nc3cc(NC(=O)c4cccc(CC(C)(C)C#N)c4)ccc3C)nc2s1 | 1 |
| COc1ccc(Nc2nccc(N3CCC(NC(=O)c4cccc(C#N)c4)C3)n2)cc1 (stereo not shown) [GSK1379730] | 6 |
| Cl.c1ccc(Oc2ccc(Nc3ccnc4cc(-c5ccc(CN6CCNCC6)o5)ccc34)cc2)nc1 [GW567142] | 0 |
| O=C(Nc1ccc(Oc2ccc3nc(NC(=O)C4CC4)cn3n2)c(F)c1)c1cccn(-c2ccccc2)c1=O | 0 |
| Cl.Cl.NC[C@H](CC1CCCCC1)NC(=O)c1ccc(-c2ccnc3[nH]ccc23)s1 [GSK1581428] | 72 |
| COC(=O)Nc1nc2cc(Oc3ccc(NC(=O)Nc4cc(C(F)(F)F)ccc4Cl)cc3)ccc2[nH]1.Cl [GW697465] | 16 |
| CC(C(=O)NC1CCN(c2ccnc(Nc3ccc(F)cc3)n2)C1)c1ccc(Cl)cc1 (stereo not shown) [GSK1379713] | 0 |

| Compound | %Inh [%] |
| --- | --- |
| O=C(NCC1CC1)c1ccc(-c2cc(C(=O)NC3CC3)ccc2F)cc1 [GW810445] | 0 |
| CCN1CCN(CCCC(=O)Nc2n[nH]c3nc(-c4ccc(O)cc4)c(Br)cc23)CC1 [SB-731579] | 0 |
| Cc1nnc(-c2ccc3occ(-c4ccc(S(C)=O)cc4)c3n2)o1 (stereo not shown) | 0 |
| CC(C)S(=O)(=O)N1CCN(Cc2ccc3c(c2)nc(NC(=O)c2ccsc2)n3C[C@H](O)c2ccccc2)CC1 [GW635815] | 13 |
| Cn1ccc2ncnc(Oc3ccc(NC(=O)Nc4cccc(C(F)(F)F)c4)c(Cl)c3)c21 | 19 |
| Cn1ccc2ncnc(Oc3ccc(NC(=O)Nc4ccnc(C(F)(F)F)c4)c(Cl)c3)c21 | 13 |
| Cc1cccc2c(-c3ccncc3)c(-c3ccc(F)cc3)nn12.Cl [GW461487] | 0 |
| Cc1ccc2c(-c3ccnc(Nc4ccc(C(F)(F)F)cc4)n3)cnn2n1 [GW819776] | 10 |
| Cc1n[nH]c2cc(Nc3ccnc(Nc4cccc(CN5CCOCC5)c4)n3)ccc12 [GW682569] | 25 |
| CCn1c(-c2nonc2N)nc2cncc(Br)c21 [SB-738004] | 0 |
| CN1CCN(CCCNc2nccc(-c3c(-c4ccc(F)cc4)nn4cc(C(N)=O)ccc34)n2)CC1 [GW622475] | 0 |
| Nc1nccc(-c2ccc3c(N)n[nH]c3c2)n1 [GSK1034945] | 53 |
| Cc1ccc(C(=O)Nc2ccc(Oc3ccc4nc(NC(=O)C5CC5)cn4c3)c(F)c2)c(=O)n1-c1ccccc1 | 56 |
| Cn1ccc2ncnc(Oc3ccc(NC(=O)Nc4cncc(C(F)(F)F)c4)c(Cl)c3)c21 | 0 |
| NC(=O)Nc1sc(-c2ccc(F)cc2)cc1C(N)=O [GW789449] | 100 |
| Cn1ccc2ncnc(Oc3ccc(NC(=O)Nc4cc(C(C)(C)C)on4)c(Cl)c3)c21 | 9 |
| COC(=O)c1cccc(NC(=O)NC2CCN(c3ccnc(Nc4cc(OC)c(OC)c(OC)c4)n3)C2)c1 (stereo not shown) [GSK1379767] | 0 |
| O=C(Nc1ccccc1)c1cccc(Oc2ccc3nccn3n2)c1 | 0 |
